Laboratory results published in PubChem BioAssay AID2501 (Southern Research Specialized Biocontainment Screening …, 2010).
Among all 2,200 compounds or so, about 1,200 (55%) were called active. Cut-off not given; nearly all actives show IC50 up to about 92 µM. The set was probably picked from earlier hits. This is one part of the list.

Test: counter assay for TAg ATPase ADP read-out – biochemical, ADP-Hunter, fluorescence, counter-screen (AID 2501);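 further: purified T antigen ATPase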;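 on inhibition: 0% = enzyme with vehicle and 100% = reference inhibitor wells; higher means more inhibition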
Conditions: series mostly up to 100 µM; inhibition: at the top concentration

Row | SMILES | inhibition | IC50
1 | O=C(NC1CCCC1)C(c1ccc(F)cc1)N(Cc1ccc(F)cc1)C(=O)c1ccn[nH]1 (centres undefined) | -25.8% (inactive) | 
2 | COC(=O)C1=C(O)/C(=C/c2cccc(OC)c2O)N=C1C |  | 6.57 µM (active)
3 | Oc1ccc(N2CCN(C(c3ccncc3)c3nnnn3C3CCCC3)CC2)cc1 (centres undefined) |  | 3.39 µM (active)
4 | O=S(=O)(NC1=NCCCCC1)c1ccc2sc(NS(=O)(=O)c3ccc4ccccc4c3)nc2c1 | 26.5% (inactive) | 
5 | CCCCn1c(=O)c2ccccc2n2c(=S)[nH]nc12 |  | 11.3 µM (active)
6 | CCN(CC)CCCN(C(=O)c1cccs1)c1nc(-c2ccc(OC)cc2)cs1 | -6.38% (inactive) | 
7 | O=S(=O)(c1cccs1)N1CCN(c2ccc(O)cc2)CC1 |  | 5.21 µM (active)
8 | Oc1ccc(N2CCN(C(=S)NCCc3ccccc3)CC2)cc1 |  | 3.15 µM (active)
9 | COc1ccc2cc(-c3[nH]ncc3CN3CCCN(c4ccccc4)CC3)ccc2c1 | 4.26% (inactive) | 
10 | CCOc1cc(/C=C2/NC(=O)N(CC(=O)OC)C2=O)ccc1O |  | 5.19 µM (active)
11 | O=S(=O)(Nc1cccc(C(F)(F)F)c1)c1cnc[nH]1 | 10.2% (inactive) | 
12 | S=c1nc[nH]c2nc[nH]c12 | 23.4% (inactive) | 
13 | CC(C)(C)CC(=O)NC(=S)Nc1ccccc1[N+](=O)[O-] | -5.63% (inactive) | 
14 | CC1=C(C)CS(=O)N(S(=O)(=O)c2ccccc2)C1 (centres undefined) | 0.26% (inactive) | 
15 | CC(C)CCNC(=O)CCCc1ccccc1 | -7.26% (inactive) | 
16 | COc1ccc2c(c1OC)C(=O)N1c3ccccc3N=C(c3ccc([N+](=O)[O-])cc3)CC21 (centres undefined) | -23.3% (inactive) | 
17 | COc1cc(/C=N/NC(=S)Nc2cccc(C(=O)O)c2)ccc1O |  | 2.66 µM (active)
18 | C/C(CC(=O)Nc1ccc2ccccc2c1)=N\NC(=O)c1ccc(O)c(O)c1 |  | 5.4 µM (active)
19 | Oc1ccc(N=Cc2ccc(O)c(O)c2)cc1 |  | 2.65 µM (active)
20 | COC1=CC(=O)C(O)=C(CCCCCCC/C=C/CCCCCCCC2=C(O)C(=O)C=C(OC)C2=O)C1=O | -44.9% (inactive) | 
21 | Cc1ccc(NC(=O)C(CC(C)C)NC(N)=O)cc1Cl (centres undefined) | -6.45% (inactive) | 
22 | O=C(CSc1n[nH]c(-c2ccccc2)n1)c1ccc(O)c(O)c1 |  | 10 µM (active)
23 | CN=c1nc(-c2ccccc2)n(-c2ccccc2)s1 |  | 11.8 µM (active)
24 | CN1CCN(CC(=O)Nc2c(C#N)cnn2-c2ccccc2)CC1 | -5.67% (inactive) | 
25 | COc1cc(/C=N/NC(=O)CC#N)cc(Br)c1O |  | 6.13 µM (active)
26 | O=C(O)CCNc1ccc(NCCC(=O)O)c2c1C(=O)c1ccccc1C2=O |  | 7.52 µM (active)

Row | SMILES | inhibition | IC50
27 | COc1cc(/C=C2/C(=O)NN(c3ccc(Cl)c(Cl)c3)C2=O)cc([N+](=O)[O-])c1O |  | 14.6 µM (active)
28 | COc1ccc(Nc2ccc(OC)cc2)cc1 |  | 11.3 µM (active)
29 | COc1ccc(C2CC(=O)C(C(c3ccc(O)cc3)C3C(=O)CC(c4ccc(OC)cc4)CC3=O)C(=O)C2)cc1 (centres undefined) | 1.91% (inactive) | 
30 | CCC1CCCCN1S(=O)(=O)c1ccc(NC(=O)c2nc(S(C)(=O)=O)ncc2Cl)cc1 (centres undefined) | 14.9% (inactive) | 
31 | Cc1cc(OCC(=O)N2CCN(c3ccc(F)cc3)CC2)c2c(C)cc(=O)oc2c1 | -42.5% (inactive) | 
32 | Oc1ccc(Nc2nc(NCC3CCCO3)c3ccccc3n2)cc1 (centres undefined) |  | 5.81 µM (active)
33 | CCCOc1ccccc1/C=C1\SC(N2CCCCC2)=NC1=O | 29.5% (inactive) | 
34 | O=C(CCN1C(=O)/C(=C\c2ccco2)SC1=S)Nc1ccc(C(=O)O)c(O)c1 | -4.22% (inactive) | 
35 | O=C(CCl)Nc1ccc(N2CCCCCC2)cc1 |  | 0.76 µM (active)
36 | O=C(Nc1ccc2nc(-c3ccco3)c(-c3ccco3)nc2c1)NC1CC1 | -52.1% [at 50 µM] (inactive) | 
37 | O=C1/C(=C/c2ccco2)SC(=S)N1CCC(=O)N1CCCCC1CCO (centres undefined) | 4.5% (inactive) | 
38 | Oc1ccc(-c2nc3ccccn3c2NCc2ccco2)cc1 |  | 3.24 µM (active)
39 | COC/C=C/C1=CC2=CC(=O)C(C)(OC(=O)c3ccco3)C(=O)C2=CO1 (centres undefined) |  | 2.83 µM (active)
40 | O=C(O)Cc1nn(Cc2ccc(Cl)cc2)c(=O)c2ccccc12 | -11% (inactive) | 
41 | O=C(c1ccco1)N1CCN(C(=S)Nc2ccc(F)c(Cl)c2)CC1 |  | 39.5 µM (active)
42 | CCn1cnc2cc(NCc3ccc(N(C)C)cc3)ccc21 |  | 10.5 µM (active)
43 | O=C1c2c(O)cc(O)cc2O[C@H](c2ccc(O)c(O)c2)[C@H]1O |  | 5.9 µM (active)
44 | CC1=C(C#N)C(=O)N(C2CCS(=O)(=O)C2)C(=O)/C1=C\c1ccco1 (centres undefined) |  | 82 µM (active)
45 | O=C1NC(=Nc2ccc(O)cc2)S/C1=C\C=C\c1ccco1 |  | 3.48 µM (active)
46 | COc1cc(/C=C2\C(=O)ON=C2c2ccc(Cl)cc2)ccc1O |  | 18.5 µM (active)
47 | CCOc1cc(C(c2c(C)[nH][nH]c2=O)c2c(C)[nH][nH]c2=O)ccc1O |  | 4.65 µM (active)
48 | COc1ccc(C(=O)N/N=C/c2ccc(OC)c(CN3CCc4cc(OC)c(OC)cc4C3C)c2)cc1 (centres undefined) | 7.43% (inactive) | 
49 | Cc1ccc(OCCC(=O)N2CCN(c3ccc(O)cc3)CC2)cc1 |  | 4.43 µM (active)
50 | CC(C)(C)c1ccc(OCCC(=O)NNC(=O)c2ccccc2)cc1 |  | 41.8 µM (active)
51 | COCCN=C1Sc2nc3c(C)cccc3cc2CN1Cc1ccco1 |  | 13.7 µM (active)
52 | OCCc1c[nH]c2ccc(C(F)(F)F)cc12 | 8.25% (inactive) | 

Row | SMILES | inhibition | IC50
53 | O=C1CCCC2=C1Sc1ccccc1N2 |  | 7.55 µM (active)
54 | Cc1ccccc1NC(=O)c1cc(N)ccc1N1CCCCC1 |  | 5.41 µM (active)
55 | Cc1nc2sc(C(c3ccco3)N3CCC(C)CC3)c(O)n2n1 (centres undefined) | -26.5% (inactive) | 
56 | CC/C(=N\NC(=O)CCC(=O)NCc1ccccc1)c1ccc(O)cc1 |  | 9.43 µM (active)
57 | O=C(COC(=O)C1CC1)c1c[nH]c2ccccc12 | -3.45% (inactive) | 
58 | O=C(CCc1nnc(C2(c3ccc(Cl)cc3)CCC2)o1)N1CCCC(O)C1 (centres undefined) | 14.3% (inactive) | 
59 | CCS(=O)(=O)c1ncc(Cl)c(C(=O)Nc2ccc(S(=O)(=O)N3CCC(C)CC3)cc2)n1 | -17.6% (inactive) | 
60 | O=C(Nc1cccc2c1CCCC2)c1ccccc1Cl | -13.3% (inactive) | 
61 | C/C=C/C=C/C(=O)Nc1cccc(C2=NOC3(C2)C[C@H](C(N)=O)N(C(=O)CC(c2ccccc2)c2ccccc2)C3)c1 (some centres undefined) | -4.69% (inactive) | 
62 | COc1ccc(/C=N/Nc2nc(N3CCCC3)nc(N3CCCC3)n2)cc1O |  | 3.91 µM (active)
63 | COc1ccc(NC(=O)CN(C)C(=O)CCc2nc3cc(S(=O)(=O)N4CCOCC4)ccc3n2C)cc1 | -2.23% (inactive) | 
64 | Cc1nc2ccc(NC(=O)c3cc([N+](=O)[O-])cc([N+](=O)[O-])c3Cl)cc2s1 | -16.9% (inactive) | 
65 | CN(C)C(=S)Nc1ccc(N2CCOCC2)cc1 |  | 2.52 µM (active)
66 | Cc1ccccc1Nc1c(-c2ccccn2)nc2ccccn12 |  | 10.9 µM (active)
67 | COCCCOc1ccnc(CS(=O)c2nc3ccccc3[nH]2)c1C (centres undefined) | 28.1% (inactive) | 
68 | O=C(c1ccccc1)N1CCN(c2ccc(NCc3ccc4c(c3)OCO4)cc2)CC1 |  | 5.7 µM (active)
69 | Cc1cccc(NC(=S)N2CCCN(c3ncccc3[N+](=O)[O-])CC2)c1 | -0.13% (inactive) | 
70 | O=c1cc(-c2ccc(O)cc2)oc2cc(O)c(C3OC(CO)C(O)C(O)C3O)c(O)c12 (centres undefined) |  | 18.6 µM (active)
71 | COc1ccc(N2CCN(C(=O)NC3CC(=O)N(c4ccc(OC)cc4)C3)CC2)cc1 (centres undefined) |  | 26.8 µM (active)
72 | O=C1c2ccccc2C(Nc2ccccc2F)N1c1cccnc1 (centres undefined) | -3.26% (inactive) | 
73 | CNS(=O)(=O)c1cc(NC(=O)CCCNC(=O)c2ccc(Cl)cc2)ccc1C | 7.77% [at 50 µM] (inactive) | 
74 | Cc1ccc(NC(=O)COc2ccc(C3SCCS3)cc2)cc1 | -2.46% (inactive) | 
75 | CCC(=O)NC(C)C(c1cccs1)N1CCN(c2ccccc2)CC1 (centres undefined) | 1.69% (inactive) | 
76 | COc1cc(/C=N/NC(=O)c2ccc3nc[nH]c3c2)ccc1O |  | 5.28 µM (active)
77 | Oc1ccc(N2CCN(C(c3ccccn3)c3nnnn3C3CCCC3)CC2)cc1 (centres undefined) |  | 3.68 µM (active)
78 | COc1cc(/C=C2/C(=O)NN(c3cccc(C)c3)C2=O)ccc1OC(=O)c1ccco1 |  | 27.4 µM (active)

Row | SMILES | inhibition | IC50
79 | Cc1cc(SCC(=O)c2ccccc2)nc(C)n1 | 16.8% (inactive) | 
80 | COc1ccc(CC(=O)N/N=C(\C)CC(=O)Nc2ccc(N(C)C)cc2)cc1OC |  | 3.9 µM (active)
81 | CC1=C(C(=O)OCC(C)C)C(c2cccs2)NC(=S)N1 (centres undefined) | 21.6% (inactive) | 
82 | CCCn1c(SCC(=O)N2CCCC(C)C2)nnc1-c1ccccn1 (centres undefined) | -17.7% (inactive) | 
83 | CCN=c1scc(C)n1/N=C/c1cc(Br)c(O)c(Br)c1 |  | 6.61 µM (active)
84 | O=C(CS(=O)(=O)c1ccccc1)c1cc2cc(F)ccc2oc1=O | 10.5% [at 50 µM] (inactive) | 
85 | COc1cc(/C=N/Nc2nc(=O)[nH]nc2C)ccc1O |  | 6.46 µM (active)
86 | O=c1oc2c3c4c(cc2s1)CCCN4CCC3 | 17.1% (inactive) | 
87 | COC(C(=O)N/N=C(\C)CC(=O)Nc1ccc(N(C)C)cc1)c1ccccc1 (centres undefined) |  | 6.98 µM (active)
88 | Oc1ccc(C2=Nn3c(nnc3-c3ccco3)SC2)cc1O |  | 4.93 µM (active)
89 | CN(C)c1ccc(NC(=O)COC(=O)CCC(=O)c2ccc(F)cc2)cc1 |  | 4.64 µM (active)
90 | CCS(=O)(=O)c1nc(S(=O)(=O)c2ccc(Cl)cc2)c(NCc2ccccn2)s1 | -28.7% (inactive) | 
91 | O=C(CCC(=O)N1CCN(c2ccccc2F)CC1)N1CCN(c2ccccc2)CC1 | -11.5% (inactive) | 
92 | COc1ccccc1NC(=O)COc1ccc(/C=N/n2cnnc2)cc1OC | 24.4% (inactive) | 
93 | Cc1ccccc1/C=C/C(=O)c1ccc([N+](=O)[O-])o1 | -26.8% (inactive) | 
94 | COc1cc(/C=C2\CCc3c2nc2ccccc2c3C(=O)O)cc(OC)c1OC | 13% (inactive) | 
95 | O=c1oc2cc(O)ccc2s1 |  | 11.8 µM (active)
96 | O=C(c1cccc(-c2ccc(O)cc2)c1)N1CCOCC1 |  | 4.07 µM (active)
97 | C=CCn1c(-c2ccc3ncccc3c2)n[nH]c1=S | 22.6% (inactive) | 
98 | O=[N+]([O-])c1ccc2c(c1N1CCCCC1)=NC1(CCCCC1)[N+]=2[O-] | -22% (inactive) | 
99 | CCN(CC)c1ccc(NC(=O)c2cccc(C)c2OC)c(C)c1 |  | 14.9 µM (active)
100 | CN1CCN(c2nc(Nc3ccc(O)cc3)nc3ccccc23)CC1 |  | 6.32 µM (active)
101 | CC1=NN(c2nc(-c3ccccc3)cs2)C(=O)C1 |  | 56 µM (active)
102 | C/C(=N/NC(=O)Cc1c(C)[nH][nH]c1=O)c1ccc(O)cc1 |  | 9.47 µM (active)
103 | COc1ccc(-c2cc(-c3ccco3)[nH]c(=O)c2C#N)cc1OC | -30% (inactive) | 
104 | O=C(O)c1cc(-c2ccco2)nc2cc3ccccc3cc12 | 8.1% (inactive) | 
